Values joined by “and” are separate entries in the source; they are usually repeats but may differ in a detail not shown here. Identical values can stand only once. More than one record can exist for a structure, and the calls need not agree. Active and inactive are the calls of the source. How the source made its calls: active means hit-call score of the fitted dose curve at least 0.9, where 1 is the maximum; inactive means score below 0.9.
Legend:
[1] = read-out: Macrophage colony-stimulating factor (MCSF), CSF1 (gene 1435); experiment: BSK_LPS_MCSF: BioMAP Diversity Plus: LPS Assay for Macrophage colony-stimulating factor (MCSF) Biomarker Activity (AID 2283083); conditions: primary human HUVEC with PBMC; actives raise or lower the signal
Outline: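 ELISA readout of M-CSF after 24 h compound exposure in a human endothelial/PBMC co-culture. Activity, in either direction, is fitted relative to DMSO vehicle.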

[2] = read-out: Tissue Factor, F3 (gene 2152); experiment: BSK_LPS_TissueFactor: BioMAP Diversity Plus: LPS Assay for Tissue Factor Biomarker Activity (AID 2283084); conditions: primary human HUVEC with PBMC; actives raise or lower the signal
Outline: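 ELISA signal for cell-surface Tissue Factor (CD142) was read 24 h after compound dosing of an LPS-stimulated human endothelial–PBMC primary co-culture. Gain or loss of signal was scored relative to DMSO.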

[3] = read-out: Tumor necrosis factor (Homo sapiens) (UniProt P01375); experiment: BSK_LPS_TNFa: BioMAP Diversity Plus: LPS Assay for Tumour Necrosis Factor alpha (TNFa) Biomarker Activity (AID 2283085); conditions: primary human HUVEC with PBMC; actives raise or lower the signal
Outline: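 Human umbilical vein endothelial cells co-cultured with PBMC were exposed to test chemical and TNFa measured by ELISA 24 h after dosing. Bidirectional curve fitting was done relative to DMSO as negative control and baseline.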

[4] = read-out: Vascular cell adhesion molecule 1 (VCAM1), VCAM1 (gene 7412); experiment: BSK_LPS_VCAM1: BioMAP Diversity Plus: LPS Assay for Vascular cell adhesion molecule 1 (VCAM1) Biomarker Activity (AID 2283086); conditions: primary human HUVEC with PBMC; actives raise or lower the signal
Outline: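 Human umbilical vein endothelial cells co-cultured with peripheral blood mononuclear cells under LPS stimulation were exposed to test chemical for 24 h. VCAM-1 levels were then measured by ELISA, with bidirectional curve fitting relative to DMSO as negative control and baseline.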

CD38, CD38 (gene 952) = experiment: BSK_SAg_CD38: BioMAP Diversity Plus: SAg Assay for CD38 Biomarker Activity (AID 2283087); conditions: primary human HUVEC with PBMC; actives raise or lower the signal
Outline: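 Fluorescence ELISA of cell-surface CD38 served as the read-out, with either increase or decrease fitted against DMSO controls. Cells were a human umbilical vein endothelium plus PBMC co-culture under SEB/TSST-1 stimulation, measured 24 h after dosing.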

CD40, CD40 (gene 958) = experiment: BSK_SAg_CD40: BioMAP Diversity Plus: SAg Assay for CD40 Biomarker Activity (AID 2283088); conditions: primary human HUVEC with PBMC; actives raise or lower the signal
Outline: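 Compounds were dosed onto a human primary endothelial–PBMC co-culture, and after 24 h CD40 was quantified by ELISA using a fluorescence signal. Activity in either direction was fitted relative to DMSO.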

CD69, CD69 (gene 969) = experiment: BSK_SAg_CD69: BioMAP Diversity Plus: SAg Assay for CD69 Biomarker Activity (AID 2283089); conditions: primary human HUVEC with PBMC; actives raise or lower the signal;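 on AC50: cell surface CD69 protein quantified by ELISA with fluorescence detection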
Outline: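 ELISA, fluorescence read-out: CD69 on human umbilical vein endothelial cell + PBMC co-culture, 24 h post-dosing. Gain or loss of signal fitted bidirectionally against DMSO baseline.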

[5] = read-out: Monocyte Chemoattractant Protein-1 (MCP1), CCL2 (gene 6347); experiment: BSK_SAg_MCP1: BioMAP Diversity Plus: SAg Assay for Monocyte Chemoattractant Protein-1 (MCP1) Biomarker Activity (AID 2283090); conditions: primary human HUVEC with PBMC; actives raise or lower the signal
Outline: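 MCP-1 levels in the endothelial–PBMC SAg co-culture were quantified by ELISA at 24 h post-dosing; both increases and decreases versus DMSO scored. Cytotoxicity monitored by SRB total protein in parallel cultures.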

[6] = read-out: E-selectin (Homo sapiens) (UniProt P16581); experiment: BSK_SAg_Eselectin: BioMAP Diversity Plus: SAg Assay for Eselectin Biomarker Activity (AID 2283091); conditions: primary human HUVEC with PBMC; actives raise or lower the signal
Outline: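 Co-culture: HUVEC + PBMC. Dose compound; 24 h. ELISA for E-selectin. Bidirectional fit vs DMSO.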

[7] = read-out: Monokine induced gamma interferon (MIG), CXCL9 (gene 4283); experiment: BSK_SAg_MIG: BioMAP Diversity Plus: SAg Assay for Monokine induced gamma interferon (MIG) Biomarker Activity (AID 2283092); conditions: primary human HUVEC with PBMC; actives raise or lower the signal
Outline: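 ELISA readout of MIG/CXCL9; primary human umbilical vein endothelial cells co-cultured with peripheral blood mononuclear cells; 24 h post-dose; gain/loss fit vs DMSO baseline.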

[8] = BSK_SAg_PBMCCytotoxicity: PBMC Cytotoxicity Assessment in the BioMAP Diversity Plus: SAg Assay (AID 2283093); conditions: primary human HUVEC with PBMC;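 further: PBMC viability measured as Alamar Blue reduction fluorescence at 546/580 nm; fitted both ways against DMSO so a hit may be loss or gain of signal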
Outline: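 Compound added to 75,000 PBMC/well for 1 h; SEB and TSST-1 then added at 20 ng/mL final each; 90 h incubation; Alamar Blue 6 h; read 546/580 nm ex/em. Activity fitted bidirectionally relative to DMSO baseline.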

[9] = read-out: Interleukin-8 (IL8), CXCL8 (gene 3576); experiment: BSK_SAg_IL8: BioMAP Diversity Plus: SAg Assay for Interleukin-8 (IL8) Biomarker Activity (AID 2283094); conditions: primary human HUVEC with PBMC; actives raise or lower the signal
Outline: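 Human umbilical vein endothelial cells co-cultured with peripheral blood mononuclear cells; IL-8 measured by ELISA 24 h after chemical dosing. Bidirectional concentration-response fitting used DMSO as negative control and activity baseline.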

[10] = BSK_SAg_Proliferation: Cell Proliferation Assessment in the BioMAP Diversity Plus: SAg Assay (AID 2283095); conditions: primary human HUVEC with PBMC;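 further: relative cell number as total protein by SRB absorbance in sub-confluent culture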
Outline: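 Human umbilical vein endothelial cells co-cultured with peripheral blood mononuclear cells; total protein measured by sulforhodamine B staining (0.1% SRB after 10% TCA fixation), absorbance at 560 nm, at 96 h. Bidirectional fit against DMSO baseline.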

[11] = BSK_SAg_SRB: Viability Assessment in the BioMAP Diversity Plus: SAg Assay (AID 2283096); conditions: primary human HUVEC with PBMC;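 further: cells read one day after compound addition; hits may be either gain or loss of signal compared with DMSO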
Outline: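 Total protein by sulforhodamine B staining, 24 h after dosing, in HUVEC–PBMC co-culture; DMSO-referenced bidirectional fitting.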

Measured: AC50

Tumor necrosis factor (Homo sapiens), sequence (P01375 whole entry, looked up): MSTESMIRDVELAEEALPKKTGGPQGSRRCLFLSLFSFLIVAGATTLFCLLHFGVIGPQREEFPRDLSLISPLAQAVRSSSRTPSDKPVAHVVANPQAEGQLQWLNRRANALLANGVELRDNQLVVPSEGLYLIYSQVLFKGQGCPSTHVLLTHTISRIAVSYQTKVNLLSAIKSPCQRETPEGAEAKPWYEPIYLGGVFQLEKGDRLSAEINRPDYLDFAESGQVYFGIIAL
E-selectin (Homo sapiens), sequence (P16581 whole entry, looked up): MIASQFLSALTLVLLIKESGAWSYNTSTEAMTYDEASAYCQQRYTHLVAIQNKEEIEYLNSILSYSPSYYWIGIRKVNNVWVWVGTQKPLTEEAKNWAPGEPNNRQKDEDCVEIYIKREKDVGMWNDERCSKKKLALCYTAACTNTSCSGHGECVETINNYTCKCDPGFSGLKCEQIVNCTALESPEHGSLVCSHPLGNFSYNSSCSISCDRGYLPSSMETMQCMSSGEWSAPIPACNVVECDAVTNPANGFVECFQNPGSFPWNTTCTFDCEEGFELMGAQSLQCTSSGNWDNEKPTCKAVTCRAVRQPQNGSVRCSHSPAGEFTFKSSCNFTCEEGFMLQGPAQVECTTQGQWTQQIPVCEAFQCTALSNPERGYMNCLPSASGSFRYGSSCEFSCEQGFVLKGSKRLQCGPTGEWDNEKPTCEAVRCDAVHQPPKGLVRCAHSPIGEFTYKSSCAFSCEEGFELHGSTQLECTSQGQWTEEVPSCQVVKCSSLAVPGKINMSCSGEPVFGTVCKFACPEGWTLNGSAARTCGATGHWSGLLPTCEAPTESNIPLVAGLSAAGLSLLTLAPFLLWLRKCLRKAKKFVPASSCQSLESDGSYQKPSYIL

CCC(C)(C)C1CCC(O)CC1 (stereo not given)
inactive: all assays above

OCCC(F)(F)C(F)(F)C(F)(F)C(F)(F)C(F)(F)C(F)(F)F
inactive: [1] | [2] | [3] | [4] | CD38, CD38 (gene 952) | CD40, CD40 (gene 958) | CD69, CD69 (gene 969) | [5] | [6] | [7] | [9] | [10] | [11]
active: [1] 46.8 µM | [4] 48.9 µM | CD38, CD38 (gene 952) 50.4 µM | CD40, CD40 (gene 958) 56.3 µM | CD69, CD69 (gene 969) 51.3 µM | [6] 54.9 µM | [7] 53.2 µM | [9] 46.1 µM | [10] 49.8 µM and 50.9 µM | [11] 53.1 µM

CCOC(=O)CC(O)(CC(=O)OCC)C(=O)OCC
inactive: all assays above

C[C@@H]1C[C@H]2[C@@H]3CCC4=CC(=O)C=C[C@]4(C)[C@@]3(F)[C@@H](O)C[C@]2(C)[C@@]1(O)C(=O)COP(=O)(O)O
inactive: [1] | [2] | [4] | CD38, CD38 (gene 952) | CD40, CD40 (gene 958) | CD69, CD69 (gene 969) | [5] | [7] | [9] | [10] | [11]
active: [3] 4.47 µM and 3.6 µM and 5.06 µM | CD40, CD40 (gene 958) 2.65 µM | [6] 2.96 µM and 1.73 µM and 1.25 µM | [9] 6.07 µM

OC1CCC(C2CCCCC2)CC1 (stereo not given)
not listed: [8]
inactive: all other assays above

CCc1nn(C2CCCCC2)c2cc(C3(C#N)CCC(C(=O)O)CC3)ccc12 (stereo not given)
active: [1] 1.85 µM | [3] 358 nM | [4] 2.43 µM | CD38, CD38 (gene 952) 20 µM | CD40, CD40 (gene 958) 10.6 µM | CD69, CD69 (gene 969) 5.47 µM | [5] 4.61 µM | [6] 1.78 µM | [7] 28 µM | [9] 2.73 µM | [10] 12.5 µM | [11] 11.5 µM
inactive: [2]

CC(=O)CC(C)(C)O
not listed: [8]
inactive: all other assays above
